DTT redox prof: compounds producing H2O2 with reducing agent – biochemical, NIH compound library profiling, artefact control for MLSCN library redox annotation, primary screen. DTT-dependent redox cycling H2O2, phenol red/HRP absorbance; 100% = 100 µM peroxide control, 0% = buffer. activation, % at 10 µM. 200,000 compounds, 0.03% hits;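 active = activation of at least 50% relative to the plate's high and low controls in the primary single-dose screen; inactive = activation below 50%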;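 also: compound incubated with DTT at 0.8 mM final as the reducing agent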
PKD1 inh: blocks activity of human protein kinase D1; PKD1 kinase fluorescence polarization assay; inhibition, % (no concentration beside the values); 200,000 compounds, 0.056% hits; AID 797; in the data active = inhibition above about 50%
WT yeast gro inh: growth inhibition of WT yeast, mitochondrial fusion screen; mitochondrial fusion phenotypic screen, WT strain; inhibition, % at 10 µM; 190,000 compounds, 2.1% hits; AID 1362; in the data active = inhibition above about 58%; tested in S. cerevisiae
L929 necroptosis: L929 zVAD cell death inhibition | L929 zVAD necroptosis rescue, ATP luminescence, 24 h; with zVAD 60 µM | viability rescue, % at 10 µM | 220,000 compounds, 0.38% hits | AID 1377;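 active = activation, scaled between plate controls, above about 75%, limit read from the data; inactive = activation under that limit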;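 also: 0% = zVAD with DMSO and 100% = DMSO alone without zVAD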
TNF death inh: inhibitors of TNF-alpha induced necroptosis in Jurkat FADD-/- cells | Jurkat FADD-/- TNF necroptosis rescue, ATP luminescence, 24 h; 0 = TNF only, 100 = no-TNF cells | AID 463075 | 220,000 compounds, 0.068% hits | activation (protection from cell death), % at 10 µM;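 active = activation, meaning protection from cell death, of at least 50% relative to plate controls; inactive = activation below 50%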;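 also: necroptosis triggered by 40 ng/mL TNF-alpha added together with compound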
PERK inhibitor: inhibitors of human PERK kinase | Q9NZJ5 | CHO PERK-DD fusion, SEAP luminescence translation reporter | inhibition, % at 5.6 µM | 220,000 compounds, 0.17% hits;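 active = inhibition above the mean inhibition of all tested compounds plus 3 SD, set separately per screening campaign, cut at about 2.9% in these data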;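 also: PERK kinase domain activated by AP20187 dimerizer at 100 nM; 0% = DMSO with dimerizer and 100% = rapamycin at 8.4 µM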
The depositor's hits bear a star; . = not tested or not shown. Sampled rows, rich in hits. Any-hit rate of the full collection: about 2.4%.

SMILES	DTT redox prof	PKD1 inh	WT yeast gro inh	L929 necroptosis	TNF death inh	PERK inhibitor
Cc1ccc2nc(N(CCCN(C)C)C(=O)c3sc4ccccc4c3Cl)sc2c1	0	2	89*	1	4	-1
CN1C(=O)C(CC(=O)NCCc2ccccc2)N(NC(=O)c2ccc(Cl)cc2)C1=S (stereo not drawn)	.	.	.	0	1	-1
Cc1cc(C)c(C(N)=O)c(Nc2cccc3ccccc23)n1	0	-11	62*	-1	-2	1
N/C(=N\OC(=O)C(c1ccccc1)c1ccccc1)c1cccnc1	1	-13	76*	0	-6	0
COc1ccc(CNc2oc(-c3cccc4ccccc34)nc2C#N)cc1	0	0	12	0	0	1
CCSC1=NCCN1C(=O)c1ccc(S(=O)(=O)N(C)C)cc1	0	-1	1	1	0	1
CC(=O)NCc1cn2c(C)csc2n1	0	-3	7	1	0	1
CCCN1C(=O)c2ccccc2NC1c1ccc(OC)c(CSc2ccccn2)c1 (stereo not drawn)	0	3	64*	0	1	0
O=C(O)c1ccccc1C(=O)Nc1ccc(S(=O)(=O)NC2CCCCC2)cc1	0	1	-10	1	0	0
OC1(c2cccc(C(F)(F)F)c2)CCN(c2ncnc3c2[nH]c2ccccc23)CC1	0	0	85*	9	-3	1
Cc1cc(N=Cc2cc(Cl)ccc2O)no1	1	8	58*	0	-4	0
Cn1cc(C(=O)N2CCc3ccccc32)cn1	-1	3	15	0	0	1
Cc1ccc(NC(=O)c2cc(S(=O)(=O)NCCC3=CCCCC3)ccc2F)cc1F	0	3	-7	1	-2	0
CCOC(=O)C1CCCN(C(=O)CS(=O)(=O)Cc2ccccc2)C1 (stereo not drawn)	1	-2	60*	0	0	2
Cc1c(CN(C)C)c2c(n1Cc1ccccc1)C(=O)c1ccc(Br)cc1-2	0	-6	82*	0	-3	-2
CCC1CCCCN1C(=O)CSc1nc2c(cnn2-c2ccc(C)cc2)c(=O)[nH]1 (stereo not drawn)	0	-3	12	-1	-1	3.2*
COc1ccc(C(=O)O/N=C(\C)c2ccccc2)cc1	0	3	75*	0	1	1
CC1CCN(C(C)C(=O)Nc2ccccc2-c2ccccc2)CC1 (stereo not drawn)	-3	-1	60*	0	-1	2
COc1ccc(-n2c(-c3ccc(Br)cc3)nc(=S)c3c2CCCC3)cc1	0	-4	63*	-1	3	1
S=c1[nH]nc(-c2ccccc2)n1/N=C/c1ccc(-c2ccccc2Cl)o1	0	-7	58*	0	-1	0
Oc1ccc(/C=N/N2CCN(C3c4ccccc4-c4ccccc43)CC2)c(O)c1	0	4	98*	-1	0	0
CCOC(=O)c1nc(C)nc(Sc2n[nH]c(-c3cc(C(F)(F)F)cc(C(F)(F)F)c3)n2)c1C	.	.	.	0	1	2
CCc1nc2sc3c(c2c(=O)n1N)CC(C)(C)OC3	0	-7	-11	1	1	0
O=C(Oc1c(Cl)cc(Cl)c2cccnc12)c1cccs1	0	7	60*	-1	-3	0
Cc1ccccc1Nc1c(-c2ccccn2)nc2ccccn12	-1	5	64*	5	-4	0
SMILES	DTT redox prof	PKD1 inh	WT yeast gro inh	L929 necroptosis	TNF death inh	PERK inhibitor
CCOC(=O)Cn1cnc(-c2ccc([N+](=O)[O-])cc2)c1	0	-11	-5	0	1	1
Cc1sc2cc3c(c(C(=O)c4ccccc4)[n+]2c1C)-c1cccc2cccc-3c12	4	-9	70*	3	0	-1
O=C(CCSCc1ccccc1Cl)NC1CCCCC1	0	1	21	-1	1	0
Cc1ccc2c(c1C)NC(C)CC2C (stereo not drawn)	3	2	10	1	-1	3.4*
CCOC(=O)C1CCCN(C(=O)CCc2ccccc2)C1 (stereo not drawn)	1	-8	-20	0	-1	1
Cc1nn(-c2ccccc2)c(C)c1NC(=O)c1ccc(S(=O)(=O)N2CCCC2)cc1	2	-6	74*	0	-3	0
Fc1ccccc1CNc1ccc(Cl)cc1	3	8	18	97*	81*	1
CC(=O)c1cccc(Nc2nc(-c3cccc([N+](=O)[O-])c3)cs2)c1	-2	-8	-5	0	-10	-1
C/C(=N\O)C(C)(C)Nc1ccccc1F	.	.	.	1	2	2
Cc1ccc(C(=O)c2coc3c2C(=O)C(=O)c2ccccc2-3)cc1	0	1	95	1	-5	-1
CCCCCCOc1ccc(NC(=O)CC2C(=O)N(CC)C(=S)N2Cc2ccco2)cc1 (stereo not drawn)	-1	10	62*	1	6	-1
O=C(/C=C\c1ccccc1OC(=O)c1ccccc1F)c1cc2ccccc2o1	1	1	18	1	-1	1
CCCOc1ccc(-c2nc(C#N)c(N3CCC(C(N)=O)CC3)o2)cc1	1	-9	94*	0	0	2
Cc1ccsc1-c1nc(-c2ccccc2)c(-c2ccccc2)[nH]1	-3	0	7	2	-2	0
CSCc1cc(N2CCOCC2)nc(SCc2ccc(Cl)c(Cl)c2)n1	2	1	62*	0	-3	0
COC(=O)c1c(NC(=O)CC2SC(N)=NC2=O)sc(C)c1C (stereo not drawn)	0	6	3	0	-2	1
Cc1cc(Cl)ccc1NC(=S)NCCC(c1ccccc1)c1ccccc1	2	-4	74*	0	-15	0
CCc1ccccc1NC(=O)/C(=C/c1ccco1)c1ccccc1	0	1	59*	0	-1	0
FC(F)Oc1ccc(NC(=S)NCc2ccccc2)cc1Cl	-1	9	58*	-1	-2	1
O=C(CCc1ccccc1)c1nnc(-c2ccccc2)o1	-2	1	13	1	0	1
O=C(NCc1c(Cl)cccc1Cl)c1ccc2nnsc2c1	.	.	.	0	58*	0
O=c1cc(N2CCCCC2)c(-c2ccccc2)nn1Cc1ccc(F)cc1	-1	-4	83*	2	-1	0
CCCc1cc(-c2nc(-c3ccc(Br)cc3)cs2)ccn1	0	6	69*	1	1	0
Cc1cc(/C=N/n2cnnc2)c(C)n1-c1ccc(OCc2ccc(Cl)cc2Cl)cc1	2	4	80	1	-7	-1
Cc1cccc(NC(=O)CN2C(=O)S/C(=C\c3ccc(O)c([N+](=O)[O-])c3)C2=O)c1	0	-2	33	65	4	0
